Screening results (PubChem)
Hits are enriched below; roughly 2.9% of the tested compounds scored in any of these assays.
p53 reactivation = restores transcriptional activity of mutant p53 | H1299 p53-A138V BP100-luciferase reporter, luminescence, 24 h | Potency, µM (series often up to 92.2 µM), inactives show at the top dose activity change, positive = activation, most hits filed as activators | 0.063% of 320,000 active; further: potency means the concentration at half of the fitted maximal effect; % of control where 0% means no effect; nearly all actives have a fitted effect of over 45% in size
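p53-null H1299 cells stably carrying temperature-sensitive p53-A138V and a BP100-luciferase reporter were pinned with compounds (4-point, 1:5 series) and held 24 hrs at 37 deg C. Luminescence was read 10 min after detection reagent.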
ClpP mod = qHTS Assay for Activators of ClpP; ATP-dependent Clp protease proteolytic subunit (Bacillus subtilis (strain 168)), P80244; purified B. subtilis ClpP, FRET peptide cleavage, 20 min; Potency, µM (series often up to 57.5 µM), without a hit: at the highest dose activity change, negative = active; 1.9% of 340,000 active; active means well fitted falling curve with a large enough effect; inconclusive means small, poorly fitted or top-dose-only effect; inactive means no such curve, though single readings can be large or run the other way; further: potency means the concentration at half of the fitted maximal effect; the source files actives as falling curves though it sought activators and does not explain the sign; nearly all actives have a fitted effect of over 65% in size
Target sequence (P80244 whole entry, looked up): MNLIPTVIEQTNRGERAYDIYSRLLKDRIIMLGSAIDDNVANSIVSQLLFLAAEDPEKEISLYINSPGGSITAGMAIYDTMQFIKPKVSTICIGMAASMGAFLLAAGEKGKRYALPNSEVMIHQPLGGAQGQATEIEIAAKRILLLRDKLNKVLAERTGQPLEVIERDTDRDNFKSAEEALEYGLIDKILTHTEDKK
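Purified B. subtilis ClpP, 10 microg/mL final in Tris/HCl pH8 with KCl, BSA, glycerol and Tween-20, cleaved an Abz/nitrotyrosine-quenched decapeptide. Fluorescence (ex 320, em 430) was read at 0 and 20 min at room temperature. Delta was normalized to 5.8 microM ADEP and DMSO/no-enzyme controls.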
GLP1R cytotox = cytotoxicity counter-screen for GLP-1 receptor inverse agonists. 0.13% of 410,000 active. HEK293 cAMP-luciferase reporter cells, luminescence, 24 h. Potency, µM (titrated, usually from 38.3 µM), inactives show at the top dose activity change, negative = inhibition, usual class: inhibitors;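 further: loss of luciferase light is scored as toxicity; potency means the concentration at half of the fitted maximal effect; on the % scale 0 is the no-effect control and ±100 the full control effect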
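Luminescence readout: signal drop marks cytotoxicity. Plated cells grew 12 h at 37 °C, 5% CO2, received 23 nL compound for 24 h, then got luciferase reagent, read after 12 min at RT.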
GLP1R inv ag = inverse agonists of human GLP-1 receptor. P43220. HEK293 GLP-1R CRE-luciferase, luminescence, 24 h; GLP-1R form is constitutively active. Potency, µM (top dose mostly 38.3 µM), for the others: at the highest dose activity change, negative = inhibition, hits mostly inhibitors. 1.6% of 410,000 active; further: potency means the concentration at half of the fitted maximal effect; on the % scale 0 is the no-effect control and ±100 the full control effect; nearly all actives have a fitted effect of over 55% in size
Target sequence (P43220 whole entry, looked up): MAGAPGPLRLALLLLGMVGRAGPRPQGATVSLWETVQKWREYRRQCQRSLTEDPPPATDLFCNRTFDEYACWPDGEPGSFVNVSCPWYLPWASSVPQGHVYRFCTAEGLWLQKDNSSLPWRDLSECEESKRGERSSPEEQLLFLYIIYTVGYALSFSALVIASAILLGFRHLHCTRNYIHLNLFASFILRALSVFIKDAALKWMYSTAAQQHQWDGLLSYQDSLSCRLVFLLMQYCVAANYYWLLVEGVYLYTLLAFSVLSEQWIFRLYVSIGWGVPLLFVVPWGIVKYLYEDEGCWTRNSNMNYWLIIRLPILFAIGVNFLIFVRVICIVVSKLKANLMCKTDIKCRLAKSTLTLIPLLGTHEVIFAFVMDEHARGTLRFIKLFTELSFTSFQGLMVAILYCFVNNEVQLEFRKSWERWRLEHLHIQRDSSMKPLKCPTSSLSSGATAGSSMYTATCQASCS
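Assay principle: reduced luminescence from a cAMP-responsive reporter in HEK293 cells co-expressing a constitutively active GLP-1R. Conditions: 24 hr compound incubation, 37 deg C, 5% CO2.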
GLP-1R agonist = activates the human GLP-1 receptor; P43220; HEK293 GLP-1R CRE-luciferase, luminescence, 4-6 h; cells express a hypersensitive GLP-1R form; Potency, µM (doses to about 45.6 µM), inactives show at the highest dose activation, most hits filed as activators; 0.007% of 380,000 active; AID 624172; further: potency means the concentration at half of the fitted maximal effect; % of control where 0% means no effect
LDHA inh = inhibitors of human lactate dehydrogenase A. AID 1347041. P00338. purified LDHA, NADH/diaphorase-resazurin fluorescence; active compounds read low. activity change, % (values are at about 110 or 230 µM). 0.15% of 480,000 active; in the data active means activity change below about -30%; inconclusive means mostly about -25% to -30%;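 further: plate controls were DMSO wells for no effect and wells without enzyme for full effect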
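Human LDH5 (2 nM) was incubated with 0.06 mM NADH and 0.2 mM pyruvate for 5 min at room temperature in Tris pH 7.4. Remaining NADH was coupled through diaphorase/resazurin, and resorufin fluorescence was read at 0 and 20 min.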
The depositor's hits bear a star; i = inactive; ? = inconclusive; / = no result shown; ! = not confirmed by another sample. Unless noted, the call rests on the fitted dose curve; in most records, active means well fitted curve in the direction sought with a large enough effect; inconclusive means small, poorly fitted or top-dose-only effect, or another doubt; inactive means no such curve, though single readings can be large; an effect the other way counts as inactive or inconclusive.

SMILES	p53 reactivation	ClpP mod	GLP1R cytotox	GLP1R inv ag	GLP-1R agonist	LDHA inh
COc1c(C)cc(C(=O)C2CCCN(Cc3ccccn3)C2)cc1C (stereo not drawn)	-3.9%	/	?	2.82µM*	20.3%	-0.8
C[N+]12CCC(CC1)C(C(O)(c1ccccc1)c1cccs1)C2 (stereo not drawn)	-6.7%	0.2%	9.8%	-0.9%	1.4%	-36.3*
Cc1ccc(-n2nc(C)cc2NC(=O)COc2cc(C)cc3oc(=O)c4c(c23)CCC4)cc1	-13.5%	25.1µM*	-16.9%	0.0%	7.6%	2.2
CC12CN3CCN(C1)CC(C)(C3)C2=NN	2.7%	/	24.4%	25.0%	0.4%	-1.5
COc1ccc(-c2sc3ccccc3c2-c2ccc(OCCN(C)C)cc2)cc1	-0.8%	3.4%	?	?	-10.1%	-2.0
Cc1ccc(C(C#N)=Cc2ccc3c(c2)OCO3)cc1	/	4.0%	-11.6%	10µM*	-0.1%	-0.3
CCOC(=O)c1c(-c2ccc(OC)cc2)oc2ccc(OC(=O)N(C)C)cc12	-12.5%	?	-7.9%	5.62µM*	6.4%	5.1
CCCCCn1c(=O)c(C(=O)NCc2ccco2)c(O)c2ccccc21	6.0%	/	-18.3%	-12.8%	4.1%	-1.3
CCn1nc(-c2ccccc2)nc2c(=O)n(C)c(=O)nc1-2	/	0.2%	?	5.01µM*	-25.6%	28.6
COc1ccc(CNC(=O)Cn2c(SCC(=O)Nc3ccc(C)c(C)c3)nc3ccccc32)cc1	/	-2.3%	-26.8%	?	/	-21.6
COCCNC(=O)c1c(N)n(CCC(C)C)c2nc3ccccc3nc12	-2.1%	15.8µM*	i	?	-4.0%	27.8
O=[N+]([O-])c1ccc(N2CCCC2)c(F)c1Br	5.8%	/	-28.7%	17.6%	17.8%	-0.7
O=C1/C(=C/c2cccc([N+](=O)[O-])c2)N2CCC1CC2	?	0.3%	-25.3%	14.5%	4.5%	-0.4
CCCOC(=O)COc1cc(C)cc2oc(=O)c3c(c12)CCC3	-2.1%	25.1µM*	3.6%	1.3%	3.1%	3.1
Cc1ccc(N2Cc3ccccc3C2=N)cc1[N+](=O)[O-]	-1.1%	/	-0.3%	-3.9%	8.0%	-6.2
CNC(=O)c1cccn(Cc2cccc(C(F)(F)F)c2)c1=O	-2.4%	/	-1.8%	4.2%	-0.6%	-3.7
O=C1NC(=O)N(c2ccc(Cl)cc2)C(=O)/C1=C\c1ccc(Sc2nc3ccccc3[nH]2)o1	12.3%	/	?	?	-1.1%	-76.4*
CCCCNC(=O)c1c(N)n(CCCOC)c2nc3ccccc3nc12	-5.0%	25.1µM*	i	0.0%	9.9%	27.3
Cc1cc(OC(=O)c2ccco2)c2c3c(c(=O)oc2c1)CCCC3	-2.3%	22.4µM*	16.1%	0.0%	-6.3%	-2.7
COC(=O)c1[nH]c2ccc(C)cc2c1NC(=O)Oc1ccccc1	9.7%	35.5µM*	0.0%	-4.9%	6.8%	4.9
Cc1cccc(-n2nc(C)c3c2NC(=O)CSC3c2ccccc2Cl)c1 (stereo not drawn)	/	-3.7%	-0.8%	?	/	-5.6
CCCOc1ccc(C(=O)C(CN2CCOCC2)c2ccccc2)cc1 (stereo not drawn)	-23.8%	-1.0%	?	7.08µM*	-9.8%	-0.1
CC(C)=CCc1c(O)cc2c(c1O)C(=O)CC(c1ccc(O)cc1)O2 (stereo not drawn)	32.8%	0.5%	-7.3%	12.6µM*	7.4%	-1.8
CCc1nc(N2CCN(C(=O)c3ccco3)CC2)c2oc3ccccc3c2n1	3.8%	-17.8%	?	0.0%	-1.6%	0.4
CC(C)OCCCNC(=O)c1c(N)n(Cc2cccs2)c2nc3ccccc3nc12	-21.8%	10µM*	245.9%	11.2µM*	-9.7%	-0.8
SMILES	p53 reactivation	ClpP mod	GLP1R cytotox	GLP1R inv ag	GLP-1R agonist	LDHA inh
CC(=O)Nc1nnc(CCN(CCc2nnc(NC(C)=O)s2)[N+](=O)[O-])s1	-1.5%	/	-5.9%	15.0%	0.1%	-4.7
Cc1oc(-c2cccc(Cl)c2)nc1CN1CCC(C(=O)NCCCN2CCN(c3cccc(Cl)c3)CC2)CC1	/	-0.1%	-2.5%	?	/	-2.9
COc1ccc2nc(NC(=O)c3cccc(-c4cc5ccccc5oc4=O)c3)sc2c1	6.0%	8.4%	?	?	1.4%	-3.9
Cc1cc(OCC(=O)Nc2cc(C)nn2-c2ccccn2)c2c3c(c(=O)oc2c1)CCC3	-1.2%	/	/	/	/	/
O=C(O)c1sc2cc(Cl)ccc2c1Cl	-3.6%	/	/	/	/	/
COc1ccc(NC(=O)CN2C(=O)C(C)N=C(c3ccccc3F)c3cc(Cl)ccc32)c(OC)c1 (stereo not drawn)	/	0.1%	1.4%	?	/	2.0
COc1cc2nc(Nc3cccc(F)c3)nc(N)c2cc1OC	7.7%	31.6µM*!	?	10µM*	6.0%	-1.6
O=C(Cn1c2c(c(-c3ccccc3Cl)cc1=O)CCC2)N1CCC2(CC1)OCCO2	-8.7%	?	-21.2%	?	-9.3%	0.9
CCOP(=O)(c1ccccc1)c1nc(-c2ccc(F)cc2)oc1N1CCCCC1 (stereo not drawn)	12.7%	?	-1.3%	?	12.9%	0.8
COc1ccc(N2CCN(CCCN)CC2)cc1	/	-9.6%	-5.3%	0.0%	11.6%	4.4
COc1ccc(CCNCc2ccc(C)s2)cc1OC	-1.9%	/	22.0%	0.0%	1.2%	6.8
CCOC(=O)c1c(NS(=O)(=O)c2ccccc2)n(CCCOC)c2nc3ccccc3nc12	-9.9%	28.2µM*	470.5%	1.0%	-4.2%	28.0
CN1CCC2(CC1)c1ccccc1-c1ccccc12	/	0.9%	?	11.2µM*	-4.3%	-3.1
CCN1CCN(C(=O)COc2ccc3c(c2)C(=O)CC2(CCN(C(C)=O)CC2)O3)CC1	-3.2%	31.6µM*	26.0%	2.5%	0.9%	-6.1
Cc1ccc(NC(=O)N(Cc2ccc3c(c2)OCO3)C2CCN(Cc3ccccc3)CC2)cc1C	/	-0.3%	-0.6%	?	/	0.7
c1cc2c(cc1C1CCCCC1)c1c3n2CCCNC3CCC1 (stereo not drawn)	-34.4%	-3.4%	?	3.98µM*	-21.7%	0.3
